# Activity calls are given as the source filed them. How the source made its calls: active means hit-call score of the fitted dose curve at least 0.9, where 1 is the maximum; inactive means score below 0.9.
# Assay: ATG_M_32_CIS: Attagene CIS-FACTORIAL HepG2 Assay for M32 Transcription Factor (Internal Marker) (AID 2282949);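 further: background control marker of the multiplexed CIS panel rather than a real target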
# Settings: HepG2 Attagene cis-factorial M32 reporter, mRNA; actives raise or lower the signal
# Method: ATG_CIS is a cell-based, multiplexed-readout assay that uses HepG2, a human liver cell line, with measurements taken at 24 hours after chemical dosing in a 24-well plate.ATG_M_32_CIS is one of 52 assay component(s) measured or calculated from the ATG_CIS assay. It is designed to make measurements of mRNA induction, a form of inducible reporter, as detected with fluorescence intensity signals by Reverse transcription polymerase chain reaction (RT-PCR) and Capillary electrophoresis technology.Data from the assay component ATG_M_32_CIS was analyzed into 1 assay endpoint. This assay endpoint, ATG_M_32_CIS, was analyzed with bidirectional fitting relative to DMSO as the negative control and baseline of activity. Using a type of inducible reporter, measures of mRNA for gain or loss-of-signal activity can be used to understand the background control at the transcription factor-level as they relate to the gene . Furthermore, this assay endpoint can be referred to as a secondary readout, because this assay has produced multiple assay endpoints where this one serves a background control function. To generalize the intended target to other relatable targets, this assay endpoint is annotated to the background measurement intended target family, where the subfamily is internal marker.
# Human liver HepG2 cells are transiently transfected with multiple reporter transcription units (MRTUs) in 6-well plates using FuGene 6 reagent (Roche; 3 ml FuGene/1 mg DNA). The MRTU constructs are regulated by a cis-regulating element (promoter). […] A major difference between the CIS and TRANS system is that in CIS activities of endogenous TFs are measured, whereas the TRANS assay evaluates changes in activities of exogenous, chimeric NR-Gal4 proteins. […] At the end of 24 hour incubation, total RNA was isolated using TriZol reagent (Invitrogen). The isolated RNA is then reverse-transcribed using oligo(dT) primer and Mo-MLV reverse transcriptase (Invitrogen) with DNAse I (Ambion) treatment for 30 min. The one-tenth of the produced cDNA was amplified by PCR using Taq DNA polymerase (Invitrogen) and two reporter sequence-specific primers. The PCR products were fluorescently labeled by primer extension with 6-arboxyfluorescein (6-FAM) 5'-labeled reporter sequence-specific primer (2 min at 95 C, 20 s at 68 C and 10 min at 72 C) and these products were digested with 5U of HpaI (New England Biolabs) for 2h at 37 C. The fragments were purified using Qiaquick PCR columns (Qiagen), analyzed on an ABI 3130xL genetic analyzer (Applied Biosystems) with peak positions identified by using a set of X-rhodamine (ROX)-labeled MapMarker1000 molecular weight standards (BioVentures). The raw capillary electrophoresis data was processed using Attagraph software (Attagene).
Compound,AC50,outcome
O=C=NC1CCC(CC2CCC(N=C=O)CC2)CC1 (stereo not given),164 µM (active),–
C=CC(=O)OCCn1c(=O)n(CCOC(=O)C=C)c(=O)n(CCOC(=O)C=C)c1=O,–,inactive
N#Cc1ccccc1,–,inactive
O=C(O)c1cccc([N+](=O)[O-])c1,–,inactive
CCN(CC)c1ccc2c(-c3ccccc3C(=O)O)c3ccc(=[N+](CC)CC)cc-3oc2c1,–,inactive
CC(C)(C)NC(N)=O,–,inactive
CC(C)=CCC/C(C)=C/COC=O,–,inactive
CCC/C=C/C=O,–,inactive
C=C(C)C(=O)Nc1ccc(Cl)c(Cl)c1,–,inactive
CCCCCC(CO)CCC (stereo not given),–,inactive
C=CC(C)(CCC=C(C)C)OC=O (stereo not given),–,inactive
NC(=O)c1ccccc1Cl,–,inactive
CCCCCC(=O)OCCc1ccccc1,–,inactive
O=C1CCCCCCCCCCCCCCO1,–,inactive
CC(C)=CCCC(C)CC=O (stereo not given),–,inactive
CCCCCNCCCCC,–,inactive
CC(C#N)(CCC(=O)O)N=NC(C)(C#N)CCC(=O)O (stereo not given),–,inactive
CO[Si](CCCn1c(=O)n(CCC[Si](OC)(OC)OC)c(=O)n(CCC[Si](OC)(OC)OC)c1=O)(OC)OC,–,inactive
NCCCCCCN,–,inactive
COc1ccc(NC(=O)CC(C)=O)cc1,–,inactive

Compound,AC50,outcome
C#C[C@]1(O)CC[C@H]2[C@@H]3CCC4=Cc5oncc5C[C@]4(C)[C@H]3CC[C@@]21C,–,inactive
CCC(=O)/C=C/C1C(C)=CCCC1(C)C (stereo not given),–,inactive
CC1CC(OC(=O)c2ccccc2O)CC(C)(C)C1 (stereo not given),–,inactive
O=C(O)CCCCCCCCCCC(=O)O,–,inactive
O=S(=O)(O)c1cccc2c(S(=O)(=O)O)cccc12,–,inactive
CN(C)CCCN,–,inactive
O=C(Nc1ccccc1)c1cc([N+](=O)[O-])ccc1Cl,–,inactive
COC(C(=O)O)c1ccccc1 (stereo not given),–,inactive
CC(C)[C@H]1CC[C@@H](C)CC1=O,–,inactive
CC1CCC2CC1C2(C)C (stereo not given),–,inactive
CCC(C)CCCC(C)(C)O (stereo not given),–,inactive
O=C(O)CCCCC1CCSS1 (stereo not given),–,inactive
Nc1nc2ccc([N+](=O)[O-])cc2s1,–,inactive
CN(C)C(=N)N=C(N)N,–,inactive
CCCCCCCCCOC(C)=O,–,inactive
CC1=CCC(O)(C(C)C)CC1 (stereo not given),–,inactive
CC(=O)[C@H]1CC[C@H]2[C@@H]3CC=C4C[C@@H](O)CC[C@]4(C)[C@H]3CC[C@]12C,–,inactive
CCOC(=O)c1ccccc1OC,–,inactive
CC(CCO)CCc1ccccc1 (stereo not given),–,inactive
O=S(=O)(O)c1ccc(O)c2ncccc12,–,inactive
